Screening data as filed in PubChem BioAssay.
A selection: hits, their analogues and other compounds. The true share with any hit is near 4.3%.
CR mimetic SO: lowers age-related superoxide in aged yeast cells. S. cerevisiae aged cells, superoxide DHE fluorescence; stronger effect = lower value. superoxide response (% of plate mean), % at 10 µM. actives 0.18% (n = 330,000). AID 2690;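 active = superoxide response under a set limit, about three screen SD below normal, cut at about 65% in these data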;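 note: yeast aged for seven days with compound at 30 °C before DHE staining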
UBC13 polyUb: human UBC13 polyubiquitination inhibition; P61088; UBC13 polyubiquitin chain formation, TR-FRET; inhibition, % at 20 µM; actives 0.47% (n = 330,000); AID 485273; in the data active = inhibition above about 45%, passing the limit was not always enough; inconclusive = no clear call, values can overlap the other calls
Target sequence (P61088 whole entry, looked up): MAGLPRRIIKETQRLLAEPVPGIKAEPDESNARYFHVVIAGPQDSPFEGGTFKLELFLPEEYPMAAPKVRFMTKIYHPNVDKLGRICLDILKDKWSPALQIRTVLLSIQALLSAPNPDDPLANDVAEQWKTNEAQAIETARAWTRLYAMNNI
dFosB activator: activators of mouse delta FosB homodimer. P13346. purified delta FosB, TAMRA-CDK5 oligo fluorescence polarization; percent of positive-control signal above neutral wells. activation, % at 25 µM. actives 0.99% (n = 340,000). AID 493131;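 active = mean activation above about 17%, with every replicate also reaching it, limit read from the data, passing the limit was not always enough; inconclusive = only one of the two conditions met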
Target sequence (P13346 whole entry, looked up): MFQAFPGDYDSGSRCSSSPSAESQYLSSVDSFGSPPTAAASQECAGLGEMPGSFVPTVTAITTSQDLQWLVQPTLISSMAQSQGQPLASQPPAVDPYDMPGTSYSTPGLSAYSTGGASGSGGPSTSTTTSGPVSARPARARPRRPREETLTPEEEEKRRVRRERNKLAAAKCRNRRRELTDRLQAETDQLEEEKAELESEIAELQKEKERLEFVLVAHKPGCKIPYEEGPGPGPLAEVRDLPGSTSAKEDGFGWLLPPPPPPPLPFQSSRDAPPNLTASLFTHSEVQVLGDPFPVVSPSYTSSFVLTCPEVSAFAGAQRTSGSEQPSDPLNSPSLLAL
NALP1 yeast inh: NALP1 inhibition | S. cerevisiae NALP1/ASC/caspase-1 growth, X-gal OD620, 72 h | inhibition, % at 10 µM | actives 0.61% (n = 280,000); in the data active = inhibition mostly above about 24%, no sharp cut-off; inactive = mostly below about 32%
NR3A LBD binder: NR3A (human) ligand-binding domain modulation; NR3A LBD differential scanning fluorimetry, Tm shift; 0% = protein alone, 100% = glycine-bound protein; actives 2.5% (n = 340,000); Tm shift relative to glycine control, % at 25 µM;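 active = melting temperature shift of at least 10% of the positive control shift, at one fixed dose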
Casp3 counter: counter-screen for UBC13 inhibitors: human caspase-3 inhibition; Recombinant caspase-3, Caspase-Glo 3/7 luminescence, 60 min; actives 4% (n = 1,400); shares compounds with UBC13 polyUb; inhibition, % at 20 µM;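 active = mean inhibition across replicates above about 26%, limit read from the data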
UBC13 conf: human UBC13 polyubiquitin inhibition, confirmed; inhibition, % at 10 µM; UBC13 polyubiquitination, TR-FRET, biochemical; AID 488859; shares compounds with UBC13 polyUb; actives 68% (n = 1,400); in the data active = inhibition above about 45%; inconclusive = no clear call, values can overlap the other calls
A number is an active result.

CCOc1cc(/C=C/C(=O)Nc2ccc(C(=O)NCCN(CC)CC)cc2)ccc1OCC(C)C was read as CR mimetic SO inactive, UBC13 polyUb 78, dFosB activator inconclusive, NALP1 yeast inh inactive, NR3A LBD binder inactive, Casp3 counter inactive and UBC13 conf 96.
Screening COC(=O)c1c(NC(=O)c2ccc(OC(C)C)cc2)sc2c1CC(C)(C)NC2(C)C returned CR mimetic SO inactive, UBC13 polyUb 84, dFosB activator inactive, NALP1 yeast inh inactive, NR3A LBD binder inactive, Casp3 counter inactive and UBC13 conf 60.
O=C(CSc1cc(Cl)ccc1Cl)NCC(=O)Nc1ccc(F)c(F)c1F was read as CR mimetic SO inactive, UBC13 polyUb 71, dFosB activator inactive, NALP1 yeast inh inactive, NR3A LBD binder inactive, Casp3 counter inactive and UBC13 conf 79.
`COc1ccc(C(=O)NCC(=O)N/N=C/c2cn(C)c3ccccc23)cc1OC` gave CR mimetic SO inactive, UBC13 polyUb inactive, dFosB activator inactive, NALP1 yeast inh inactive and NR3A LBD binder inactive.
`Cc1cc(C(=O)N/N=C/C=C/c2ccc([N+](=O)[O-])cc2)n[nH]1` gave CR mimetic SO inactive, UBC13 polyUb inactive, dFosB activator inactive, NALP1 yeast inh inactive and NR3A LBD binder inactive.
For O=C(CSc1ccc(-c2ccco2)nn1)Nc1ccccc1F the results were CR mimetic SO inactive, UBC13 polyUb inactive, dFosB activator inactive, NALP1 yeast inh inactive and NR3A LBD binder inactive.
For CC[C@@H](C)[C@@H]1CN([C@@H](CN2CCC[C@H]2CN2C(N)=NC[C@H]2CC(C)C)C(C)C)C(=N)N1CCCC1CCCC1 the results were CR mimetic SO inactive, UBC13 polyUb 66, dFosB activator inactive, NR3A LBD binder inactive, Casp3 counter inactive and UBC13 conf 58.
Screening O=c1cc(N=Nc2ccc(Cl)cc2)[nH]c(=O)[nH]1 returned CR mimetic SO inactive, dFosB activator inactive, NALP1 yeast inh inactive and NR3A LBD binder inactive.
`CC(C)[C@H](CN1CCC[C@H]1CN1C(N)=NC[C@H]1C(C)C)N1C[C@@H](Cc2ccccc2)N(CCCC2CCCC2)C1=N` gave CR mimetic SO inactive, UBC13 polyUb 69.5, dFosB activator inactive, NR3A LBD binder inactive, Casp3 counter inactive and UBC13 conf 69.3.
For C[C@H](CO)N1C[C@H](C)[C@@H](CN(C)CC2CCCCC2)Oc2c(NS(=O)(=O)c3ccc(F)cc3)cccc2C1=O the results were CR mimetic SO inactive, UBC13 polyUb inactive, dFosB activator inactive and NR3A LBD binder inactive.
`Cc1[nH]c(=S)c(C#N)c(-c2ccccc2)c1C(=O)Nc1ccccc1` gave CR mimetic SO inactive, UBC13 polyUb 51, dFosB activator inactive, NALP1 yeast inh inactive, NR3A LBD binder inactive, Casp3 counter inactive and UBC13 conf inconclusive.
CC(C)n1cnc2c(N(C)c3ccccc3)nc(N(CCN(C)C)Cc3ccccc3)nc21 was read as CR mimetic SO inactive, UBC13 polyUb 57, dFosB activator inactive, NR3A LBD binder inactive, Casp3 counter inactive and UBC13 conf inactive.
For CCC(C(=O)Nc1cccnc1)n1c(=O)[nH]c2ccccc2c1=O (configuration not stated) the results were CR mimetic SO inactive, UBC13 polyUb inactive, dFosB activator inactive, NALP1 yeast inh inactive and NR3A LBD binder inactive.
`COc1ccc(-c2c(-c3cc(OC)cc(OC)c3)n(C)c3ccc(Br)cc23)cc1` gave CR mimetic SO inactive, UBC13 polyUb 48, dFosB activator inactive, NR3A LBD binder inactive, Casp3 counter inactive and UBC13 conf inactive.
For CC(C)NC(=O)N(C)C[C@@H]1Oc2ccc(NC(=O)CCN3CCOCC3)cc2CC(=O)N([C@@H](C)CO)C[C@@H]1C the results were CR mimetic SO inactive, UBC13 polyUb inactive, dFosB activator inactive and NR3A LBD binder inactive.
O=C(NC1CCCc2ccccc21)c1c(F)cccc1Cl (configuration not stated) was read as CR mimetic SO inactive, UBC13 polyUb inactive, dFosB activator inactive, NALP1 yeast inh inactive and NR3A LBD binder inactive.
`C=C(C)CN(CC)C(=O)CCc1nnc(CCc2c[nH]c3ccccc23)o1` gave CR mimetic SO inactive, UBC13 polyUb inactive, dFosB activator inactive, NALP1 yeast inh inactive and NR3A LBD binder inactive.
For O=C(CSc1nc2ccccc2o1)Nc1nc2ccc(Br)cc2s1 the results were CR mimetic SO inactive, UBC13 polyUb inactive, dFosB activator inactive, NALP1 yeast inh inactive and NR3A LBD binder inactive.
For CCN(CC)CCOC(=O)c1ccc(N/C=C(/C#N)c2nc(-c3ccc(OC)c(OC)c3)cs2)cc1 the results were CR mimetic SO inactive, UBC13 polyUb 117, dFosB activator 165, NR3A LBD binder inactive, Casp3 counter inactive and UBC13 conf 138.
CCC[C@@H](CN1CCC[C@H]1CN1C(N)=NC[C@@H]1Cc1ccccc1)N1C[C@@H]([C@H](C)CC)N(CCCC2CCCC2)C1=N was read as CR mimetic SO inactive, UBC13 polyUb 90.9, dFosB activator inconclusive, NR3A LBD binder inactive, Casp3 counter inactive and UBC13 conf 84.6.
Screening CCN(CC)S(=O)(=O)c1cccc(NC(=O)c2cccc(S(=O)(=O)N3CCCC3)c2)c1 returned CR mimetic SO inactive, UBC13 polyUb inactive, dFosB activator inactive and NR3A LBD binder inactive.
CC(C)Cn1c(=O)c(C(=O)Nc2ccccc2S(N)(=O)=O)c(O)c2ccccc21 was read as CR mimetic SO inactive, UBC13 polyUb 68.7, dFosB activator inactive, NR3A LBD binder inactive, Casp3 counter inactive and UBC13 conf inactive.
For CC(C)C[C@H]1CNC(=S)N1CC1CCN(CCCC2CCCCC2)CC1 the results were dFosB activator inactive and NR3A LBD binder inactive.
Cn1c2ccc(Cl)cc2c2nc3ccccc3nc21 was read as CR mimetic SO inactive, UBC13 polyUb 49, dFosB activator inactive, NALP1 yeast inh inactive, NR3A LBD binder inactive, Casp3 counter inactive and UBC13 conf inactive.
`CCC(=O)N1c2ccc(C)cc2C2=NNC(=S)NC21O` (configuration not stated) gave CR mimetic SO inactive, UBC13 polyUb 47.3, dFosB activator inactive, NALP1 yeast inh inactive, NR3A LBD binder inactive, Casp3 counter inactive and UBC13 conf inactive.
`C#CCOCCOCCOCCNc1nc(N2CCN(C(=O)Cn3cc(CCCCN)nn3)CC2)nc(N2CCN(C(=O)[C@H](C(C)C)n3cc(CCO)nn3)CC2)n1` gave CR mimetic SO inactive, UBC13 polyUb inactive, dFosB activator inactive, NALP1 yeast inh inactive and NR3A LBD binder inactive.
CCC[C@@H](CN1CCC[C@H]1CN1C(N)=NC[C@H]1CC(C)C)N1C[C@@H]([C@H](C)CC)N(CCc2ccc(Cl)c(Cl)c2)C1=N was read as CR mimetic SO inactive, UBC13 polyUb 82, dFosB activator inactive, NR3A LBD binder inactive, Casp3 counter inactive and UBC13 conf 80.
